The source made the active and inactive calls. How the source made its calls: active means hit-call score of the fitted dose curve at least 0.9, where 1 is the maximum; inactive means score below 0.9.
assay: BSK_3C_SRB: Viability Assessment in the BioMAP Diversity Plus: 3C Assay (AID 2283023); conditions: primary human endothelial cells (HUVEC);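 further: fitted both ways against DMSO so a hit may be signal rise or drop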
Experimental: BSK_3C is a cell-based, multiplexed-readout assay that uses umbilical vein endothelium, a human vascular primary cell, with measurements taken at 24 hours after chemical dosing in a 96-well plate.BSK_3C_SRB is an assay component measured in the BSK_3C assay. It measures 0.1% sulforhodamine related to cell death using Sulforhodamine staining technology.Data from the assay component BSK_3C_SRB was analyzed into 1 assay endpoint. This assay endpoint, BSK_3C_SRB, was analyzed with bidirectional fitting relative to DMSO as the negative control and baseline of activity. Using a type of viability reporter, gain or loss-of-signal activity can be used to understand changes in the signaling. Furthermore, this assay endpoint can be referred to as a primary readout, because this assay has produced multiple assay endpoints where this one serves a signaling function. To generalize the intended target to other relatable targets, this assay endpoint is annotated to the cell morphology intended target family, where the subfamily is cell conformation.
The levels of cell surface (or secreted, indicated by the prefix "s") biomarker endpoints were measured by ELISA. Overt cytotoxicity to cells in confluent adherent cultures (all systems other than the BT system) was assessed by measuring total protein levels using sulforhodamine B (SRB) staining in parallel cultures at the time of biomarker measurements, indicated as SRB endpoints. For proliferation assays for adherent cell types, individual cell types are cultured at sub-confluence and relative cell numbers quantified by SRB staining at time points optimized for each system (48 h: 3C and CASM3C systems; 72 h: BT and HDF3CGF systems; 96 h: SAg system). SRB was performed by staining cells with 0.1% SRB after fixation with 10% TCA and reading wells at 560 nm.Viability and proliferation of PBMC (T cells) was quantified by Alamar Blue reduction for the SAg and BT systems. For PBMC viability (referred to as PBMC Cytotoxicity within the assay endpoint names), cells were plated (75,000/well in a 96-well plate) and then chemical samples added for 1 h before addition of activators, SEB and TSST-1 (20 ng/mL final concentration each). Cells were incubated for 90 h. Then, Alamar Blue (20 uL/well) (Invitrogen, Cat DAL1100) was added for 6 h, and the plates were read with a fluorescence microplate reader at 546/580 nm (excitation/emission). For PBMC proliferation, cells were plated and activated as above but incubated for only 16 h prior to addition of Alamar Blue. Plates were read after 6 h.

| Structure (SMILES) | outcome | AC50 |
| --- | --- | --- |
| CCc1cccc(C)c1N(C(=O)CCl)C(C)COC (stereo not given) | inactive |  |
| CC(C)[C@H](C(=O)O[C@H](C#N)c1cccc(Oc2ccccc2)c1)c1ccc(Cl)cc1 |  | 5.72 µM (active) |
| CCc1cnc(C2=NC(C)(C(C)C)C(=O)N2)c(C(=O)O)c1 (stereo not given) | inactive |  |
| CCCOCC(=Nc1ccc(Cl)cc1C(F)(F)F)n1ccnc1 |  | 31 µM (active) |
| CCOC(=O)COc1cc(-c2nn(C)c(OC(F)F)c2Cl)c(F)cc1Cl | inactive |  |
| Nc1c(Cl)cc([N+](=O)[O-])cc1Cl | inactive |  |
| CNC(=O)ON=C(C)SC | inactive |  |
| CCCCN(CC)c1c([N+](=O)[O-])cc(C(F)(F)F)cc1[N+](=O)[O-] |  | 16.4 µM (active) |
| O=c1ccc(=O)[nH][nH]1 | inactive |  |
| Cc1cc(C2CC2)nc(Nc2ccccc2)n1 |  | 24.8 µM (active) |
| CN(C)NC(=O)CCC(=O)O | inactive |  |
| CSc1nnc(C(C)(C)C)c(=O)n1N | inactive |  |
| CCCOc1nn(C(=O)NS(=O)(=O)c2ccccc2C(=O)OC)c(=O)n1C | inactive |  |
| CNC(=O)Oc1cccc2c1OC(C)(C)O2 |  | 20 µM (active) |
| CCCSP(=O)(OCC)Oc1ccc(Br)cc1Cl (stereo not given) |  | 22.6 µM (active) |
| CCc1cccc(CC)c1N(COC)C(=O)CCl |  | 20 µM (active) |
| CC(C)N(C(=O)SCC(Cl)=C(Cl)Cl)C(C)C |  | 29.8 µM (active) |
| CCC(CC)Nc1c([N+](=O)[O-])cc(C)c(C)c1[N+](=O)[O-] |  | 16.7 µM (active) |
| CN1COCN(Cc2cnc(Cl)s2)C1=N[N+](=O)[O-] | inactive |  |
| CC[C@H](C)[C@H]1O[C@]2(C=C[C@@H]1C)C[C@@H]1C[C@@H](C/C=C(\C)[C@@H](O[C@H]3C[C@H](OC)[C@@H](O[C@H]4C[C@H](OC)[C@@H](NC)[C@H](C)O4)[C@H](C)O3)[C@@H](C)/C=C/C=C3\CO[C@@H]4[C@H](O)C(C)=C[C@@H](C(=O)O1)[C@]34O)O2 |  | 2.43 µM (active) |

| Structure (SMILES) | outcome | AC50 |
| --- | --- | --- |
| CCOP(=O)(NC(C)C)Oc1ccc(SC)c(C)c1 (stereo not given) | inactive |  |
| CCOP(=S)(OCC)OC(Cl)C(Cl)(Cl)Cl (stereo not given) |  | 14.9 µM (active) |
| CC1(C(=O)Nc2ccc(O)c(Cl)c2Cl)CCCCC1 | inactive |  |
| CCC(=NOC/C=C/Cl)C1=C(O)CC(C2CCOCC2)CC1=O (stereo not given) | inactive |  |
| CCOP(=S)(OCC)Oc1cc(C)nc(C(C)C)n1 | inactive |  |
| CC1=NNC(=O)N(/N=C/c2cccnc2)C1 | inactive |  |
| CNC(=O)ON=C(SC)C(=O)N(C)C | inactive |  |
| COP(=O)(OC)SCn1c(=O)oc2cc(Cl)cnc21 |  | 20 µM (active) |
| COP(=O)(OC)C(O)C(Cl)(Cl)Cl (stereo not given) | inactive |  |
| CNc1cnn(-c2cccc(C(F)(F)F)c2)c(=O)c1Cl | inactive |  |
| C[Si](Cn1cncn1)(c1ccc(F)cc1)c1ccc(F)cc1 |  | 17.9 µM (active) |
| CON=C(C(=O)OC)c1ccccc1CON=C(C)c1cccc(C(F)(F)F)c1 |  | 10.4 µM (active) |
| CCOP(=S)(OCC)SCCSCC | inactive |  |
| COP(=O)(OC)OC(Br)C(Cl)(Cl)Br (stereo not given) |  | 28.8 µM (active) |
| CCCCSP(=O)(SCCCC)SCCCC |  | 27.9 µM (active) |
| CCOP(=O)(OCC)Oc1cc(C)nc(C(C)C)n1 | inactive |  |
| CCCCOC(=O)[C@@H](C)Oc1ccc(Oc2ccc(C#N)cc2F)cc1 | inactive |  |
| S=C1NCCN1 | inactive |  |
| O=C(O)c1cc(Oc2ccc(C(F)(F)F)cc2Cl)ccc1[N+](=O)[O-] | inactive |  |
| CCNc1nc(Cl)nc(NC(C)(C)C#N)n1 | inactive |  |

— PubChem BioAssay (EPA / NIEHS)
